Where “and” joins values, the source holds several entries; their conditions need not be identical. Equal entries are not always repeated. This is part of a sample that, as a whole, favours compounds with a hit. Of some 83,000 tested, about 20% had one in any assay.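 Cell lines were cultured in 96-well plates, exposed to a single compound concentration, and assessed for percent growth 48 hours later.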 Calls of active or inactive are those of the source. The calls were made as follows: active = growth percent below 10; inactive = the rest.
Key:
Assay in all cases: NCI-60 one-dose screen, 48 h (100 = growth as untreated, 0 = no growth, -100 = all killed)
[1] = system: T-47D breast
[2] = system: BT-549 breast
[3] = system: MDA-MB-435 melanoma
[4] = system: SW-620 colon
[5] = system: MCF7 breast
[6] = system: HCT-116 colon
[7] = system: HCC-2998 colon
[8] = system: KM12 colon

Q: Which results are given for `O=C(N/N=C/c1ccc2c(c1)OCO2)c1ccncc1`?
A: growth ([1]; 10 µM unless noted): 112% (inactive) and 102% (inactive); growth ([2]; 10 µM unless noted): 103% (inactive) and 102% (inactive); growth ([3]; 10 µM unless noted): 108% (inactive) and 112% (inactive); growth ([4]; 10 µM unless noted): 93.6% (inactive) and 98.3% (inactive); growth ([5]; 10 µM unless noted): 107% (inactive) and 86.8% (inactive); growth ([6]; 10 µM unless noted): 105% (inactive) and 101% (inactive); growth ([7]; 10 µM unless noted): 103% (inactive) and 113% (inactive); growth ([8]; 10 µM unless noted): 91.9% (inactive) and 103% (inactive)

Q: What does the source list for `COc1cc2nc(N3CCN(C(=O)C4COc5ccccc5O4)CC3)nc(N)c2cc1OC` (configuration not stated)?
A: growth ([1]; 10 µM unless noted): 91.2% (inactive) and 93.6% (inactive) and 96% (inactive); growth ([2]; 10 µM unless noted): 86.9% (inactive) and 96.6% (inactive) and 105% (inactive); growth ([3]; 10 µM unless noted): 96.5% (inactive) and 90.2% (inactive) and 92.2% (inactive); growth ([4]; 10 µM unless noted): 92% (inactive) and 97.7% (inactive) and 109% (inactive); growth ([5]; 10 µM unless noted): 91.7% (inactive) and 95.2% (inactive) and 101% (inactive); growth ([6]; 10 µM unless noted): 105% (inactive) and 79.8% (inactive) and 104% (inactive); growth ([7]; 10 µM unless noted): 102% (inactive) and 105% (inactive) and 108% (inactive); growth ([8]; 10 µM unless noted): 103% (inactive) and 99.6% (inactive) and 102% (inactive)

Q: With `Nc1cc2c(cc1N)-c1ccccc1C2` as the compound, how does the growth ([1]; 10 µM unless noted) read?
A: Its growth is 80.8% (inactive) and 79.5% (inactive).

Q: And the growth ([2]; 10 µM unless noted)?
A: Its growth is 64.1% (inactive) and 75.5% (inactive).

Q: What about the growth ([3]; 10 µM unless noted) of the same compound?
A: Its growth is 91.6% (inactive) and 94.1% (inactive).

Q: What about the growth ([4]; 10 µM unless noted) of the same compound?
A: Its growth is 108% (inactive) and 100% (inactive).

Q: And the growth ([5]; 10 µM unless noted)?
A: The growth was 81.2% (inactive) and 95% (inactive).

Q: And the growth ([6]; 10 µM unless noted)?
A: Its growth is 98.8% (inactive) and 100% (inactive).

Q: What about the growth ([7]; 10 µM unless noted) of the same compound?
A: Its growth is 102% (inactive) and 90.1% (inactive).

Q: And the growth ([8]; 10 µM unless noted)?
A: Its growth is 90% (inactive) and 97.1% (inactive).

Q: For `NC(=S)N/N=C(\c1ccc(Br)cc1)C1CC1`, which growth ([1]; 10 µM unless noted) is on record?
A: The growth was 70.1% (inactive) and 36.2% (inactive).

Q: And the growth ([2]; 10 µM unless noted)?
A: Its growth is 99.6% (inactive) and 106% (inactive).

Q: And the growth ([3]; 10 µM unless noted)?
A: The growth was 92% (inactive) and 91.9% (inactive).

Q: What about the growth ([4]; 10 µM unless noted) of the same compound?
A: Its growth is 79.7% (inactive) and 71.1% (inactive).

Q: What about the growth ([5]; 10 µM unless noted) of the same compound?
A: Its growth is 24.4% (inactive) and 20.6% (inactive).

Q: And the growth ([6]; 10 µM unless noted)?
A: The growth was 7.26% (active) and 2.42% (active).

Q: And the growth ([7]; 10 µM unless noted)?
A: Its growth is 97.2% (inactive) and 93.9% (inactive).

Q: What about the growth ([8]; 10 µM unless noted) of the same compound?
A: Its growth is 101% (inactive) and 108% (inactive).

Q: With `COc1ccc(Cl)cc1C(=O)NCCc1ccc(S(=O)(=O)NC(=O)NC2CCCCC2)cc1` as the compound, how does the growth ([1]; 10 µM) read?
A: The growth was 86% (inactive) and 87.6% (inactive).

Q: What about the growth ([1]; 100 µM) of the same compound?
A: Its growth is 52.3% (inactive).

Q: What about the growth ([2]; 10 µM) of the same compound?
A: Its growth is 109% (inactive) and 107% (inactive).

Q: And the growth ([2]; 100 µM)?
A: The growth was 67% (inactive).

Q: And the growth ([3]; 10 µM)?
A: Its growth is 103% (inactive) and 107% (inactive).

Q: What about the growth ([3]; 100 µM) of the same compound?
A: Its growth is 69.5% (inactive).

Q: And the growth ([4]; 10 µM)?
A: The growth was 99.3% (inactive) and 109% (inactive).

Q: What about the growth ([4]; 100 µM) of the same compound?
A: Its growth is 82.9% (inactive).

Q: What about the growth ([5]; 10 µM) of the same compound?
A: Its growth is 108% (inactive) and 102% (inactive).

Q: What about the growth ([5]; 100 µM) of the same compound?
A: The growth was 66.1% (inactive).

Q: What about the growth ([6]; 10 µM) of the same compound?
A: Its growth is 110% (inactive) and 96.1% (inactive).

Q: And the growth ([6]; 100 µM)?
A: Its growth is 67.3% (inactive).

Q: What about the growth ([7]; 10 µM) of the same compound?
A: Its growth is 126% (inactive) and 118% (inactive).

Q: And the growth ([7]; 100 µM)?
A: The growth was 87.4% (inactive).

Q: And the growth ([8]; 10 µM)?
A: Its growth is 109% (inactive) and 108% (inactive).

Q: And the growth ([8]; 100 µM)?
A: The growth was 60.1% (inactive).

Q: What does the source list for `O=C(N/N=C/c1cccc2ccccc12)C1CC1`?
A: growth ([1]; 10 µM unless noted): 98.9% (inactive) and 109% (inactive); growth ([2]; 10 µM unless noted): 101% (inactive); growth ([3]; 10 µM unless noted): 117% (inactive) and 97.8% (inactive); growth ([4]; 10 µM unless noted): 110% (inactive) and 102% (inactive); growth ([5]; 10 µM unless noted): 80.3% (inactive) and 87.5% (inactive); growth ([6]; 10 µM unless noted): 106% (inactive) and 102% (inactive); growth ([7]; 10 µM unless noted): 104% (inactive) and 101% (inactive); growth ([8]; 10 µM unless noted): 108% (inactive) and 104% (inactive)

Q: With `COc1ccc(NC(=S)Nc2ccccn2)cc1` as the compound, how does the growth ([1]; 10 µM unless noted) read?
A: The growth was 101% (inactive).

Q: What about the growth ([2]; 10 µM unless noted) of the same compound?
A: Its growth is 105% (inactive).

Q: What about the growth ([3]; 10 µM unless noted) of the same compound?
A: Its growth is 98.7% (inactive).

Q: And the growth ([4]; 10 µM unless noted)?
A: The growth was 102% (inactive).

Q: What about the growth ([5]; 10 µM unless noted) of the same compound?
A: Its growth is 95.1% (inactive).

Q: And the growth ([6]; 10 µM unless noted)?
A: The growth was 95.4% (inactive).

Q: And the growth ([7]; 10 µM unless noted)?
A: The growth was 101% (inactive).

Q: What about the growth ([8]; 10 µM unless noted) of the same compound?
A: Its growth is 91% (inactive).

Q: Which results are given for `O=C(Nc1cccc(-n2ccc3c(NC(=O)c4ccccc4)nccc32)c1)c1ccc(Cl)c(C(F)(F)F)c1`?
A: growth ([1]; 10 µM unless noted): -36.7% (active) and 88.1% (inactive); growth ([2]; 10 µM unless noted): -75.1% (active) and 76.7% (inactive); growth ([3]; 10 µM unless noted): -59% (active) and 54.9% (inactive); growth ([4]; 10 µM unless noted): -73.8% (active) and 48.8% (inactive); growth ([5]; 10 µM unless noted): -48.5% (active) and 37.4% (inactive); growth ([6]; 10 µM unless noted): -99.1% (active) and 32.4% (inactive); growth ([7]; 10 µM unless noted): -27.9% (active) and 64.4% (inactive); growth ([8]; 10 µM unless noted): -54.5% (active) and 42.7% (inactive)
